Results taken from PubChem BioAssay (NCATS).
Inconclusive results are not listed. Active and inactive are the calls of the source. Unless noted, calls follow the shape of the dose curve; as a rule, active = well fitted curve in the direction sought with a large enough effect; inconclusive = small, poorly fitted or top-dose-only effect, or another doubt; inactive = no such curve, though single readings can be large; an effect the other way counts as inactive or inconclusive.

Columns and labels:
[1] = Cellular Toxicity (caspase-3) SHSY5Y (AID 657);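 also: cells exposed to compound for 16 hours at 37 °C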
How it was run: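 qHTS, SH-SY5Y, 1500 cells/well, 5 h pre-incubation 37 °C; compound 16 h 37 °C; Caspase-Glo 3/7 1 h RT; luminescence. Norm.: DMSO = 0, 10 uM staurosporine = 100%. Hill fit → AC50.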

[2] = Cell Viability - LYMP2-019 (AID 973);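 also: cells exposed to compound for 24 h at 37 °C; nearly all actives have a fitted effect of over 55% in size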
How it was run: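 AC50 values come from Hill-equation modelling of qHTS concentration-response curves, where viability is measured as luciferase-based ATP luminescence in the lymphoblastoid line after 24 hr compound exposure in complete culture medium.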

CP192 = assay: qHTS profiling for inhibitors of Plasmodium falciparum proliferation (AID 504749); also: nearly all actives have a fitted effect of over 60% in size; also: potency is read from the fitted curve at half-maximal effect; details: P. falciparum in erythrocytes, SYBR Green DNA, 72 h; series mostly up to 28.7 µM
How it was run: (§1)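 Fluorescence of SYBR Green-bound parasite DNA, read at 485/535 nm, served as the growth measure. Infected erythrocytes were cultured with compound 72 h; artemisinin (0.29 uM) and DMSO wells defined the normalization range.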

CP262 = assay: as above; details: P. falciparum in erythrocytes, SYBR Green DNA, 72 h; series mostly up to 28.7 µM
How it was run: as §1

CP269 = assay: as above; details: P. falciparum in erythrocytes, SYBR Green DNA, 72 h; series mostly up to 28.7 µM
How it was run: as §1

CP291 = assay: as above; details: P. falciparum in erythrocytes, SYBR Green DNA, 72 h; series mostly up to 28.7 µM
How it was run: as §1

CP335 = assay: as above; details: P. falciparum in erythrocytes, SYBR Green DNA, 72 h; series mostly up to 28.7 µM
How it was run: as §1

GB4 = assay: as above; details: P. falciparum in erythrocytes, SYBR Green DNA, 72 h; series mostly up to 28.7 µM
How it was run: as §1

W2 = assay: as above; details: P. falciparum in erythrocytes, SYBR Green DNA, 72 h; series mostly up to 28.7 µM
How it was run: as §1

[3] = Cell Viability - Jurkat (AID 426;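 active = dose-dependent loss of cell ATP signal giving a full or clear fitted curve, ranked by lower potency value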;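 also: potency is read from the fitted curve at half-maximal effect; cells exposed to compound for 40 hours at 37 °C before ATP read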); details: qHTS
How it was run: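 Cytotoxicity was scored as loss of cellular ATP, measured by luciferase-based luminescence, in Jurkat clone E6-1 cells after 40 h compound treatment; tamoxifen and doxorubicin served as positive controls.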

[4] = biological target: Ubiquitin carboxyl-terminal hydrolase 1 (Homo sapiens) (UniProt O94782); assay: Inhibitors of USP1/UAF1: Pilot qHTS (AID 504865);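 also: rhodamine fluorescence freed from ubiquitin-rhodamine substrate followed over time; top concentration of the series differs between compounds; nearly all actives have a fitted effect of over 35% in size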
How it was run: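 In 50mM HEPES pH 7.8 containing 0.5mM EDTA, 1mM TCEP, 0.1 mg/ml BSA and 0.01% Tween-20, 1nM USP1/UAF1 is exposed to compound for 15 min, then Ub-Rho (150nM final) is added and fluorescence is read over time.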

AA1029 = assay: qHTS profiling for inhibitors of Plasmodium falciparum proliferation (AID 504749); also: nearly all actives have a fitted effect of over 60% in size; also: potency is read from the fitted curve at half-maximal effect; details: P. falciparum in erythrocytes, SYBR Green DNA, 72 h; series mostly up to 28.7 µM
How it was run: as §1

AS120 = assay: as above; details: P. falciparum in erythrocytes, SYBR Green DNA, 72 h; series mostly up to 28.7 µM
How it was run: as §1

ATS189 = assay: as above; details: P. falciparum in erythrocytes, SYBR Green DNA, 72 h; series mostly up to 28.7 µM
How it was run: as §1

ATS95 = assay: as above; details: P. falciparum in erythrocytes, SYBR Green DNA, 72 h; series mostly up to 28.7 µM
How it was run: as §1

CP238 = assay: as above; details: P. falciparum in erythrocytes, SYBR Green DNA, 72 h; series mostly up to 28.7 µM
How it was run: as §1

CP247 = assay: as above; details: P. falciparum in erythrocytes, SYBR Green DNA, 72 h; series mostly up to 28.7 µM
How it was run: as §1

CP265 = assay: as above; details: P. falciparum in erythrocytes, SYBR Green DNA, 72 h; series mostly up to 28.7 µM
How it was run: as §1

CP286 = assay: as above; details: P. falciparum in erythrocytes, SYBR Green DNA, 72 h; series mostly up to 28.7 µM
How it was run: as §1

PC15 = assay: as above; details: P. falciparum in erythrocytes, SYBR Green DNA, 72 h; series mostly up to 28.7 µM
How it was run: as §1

Measured: Potency

Sequence of Ubiquitin carboxyl-terminal hydrolase 1 (Homo sapiens) (O94782 whole entry, looked up): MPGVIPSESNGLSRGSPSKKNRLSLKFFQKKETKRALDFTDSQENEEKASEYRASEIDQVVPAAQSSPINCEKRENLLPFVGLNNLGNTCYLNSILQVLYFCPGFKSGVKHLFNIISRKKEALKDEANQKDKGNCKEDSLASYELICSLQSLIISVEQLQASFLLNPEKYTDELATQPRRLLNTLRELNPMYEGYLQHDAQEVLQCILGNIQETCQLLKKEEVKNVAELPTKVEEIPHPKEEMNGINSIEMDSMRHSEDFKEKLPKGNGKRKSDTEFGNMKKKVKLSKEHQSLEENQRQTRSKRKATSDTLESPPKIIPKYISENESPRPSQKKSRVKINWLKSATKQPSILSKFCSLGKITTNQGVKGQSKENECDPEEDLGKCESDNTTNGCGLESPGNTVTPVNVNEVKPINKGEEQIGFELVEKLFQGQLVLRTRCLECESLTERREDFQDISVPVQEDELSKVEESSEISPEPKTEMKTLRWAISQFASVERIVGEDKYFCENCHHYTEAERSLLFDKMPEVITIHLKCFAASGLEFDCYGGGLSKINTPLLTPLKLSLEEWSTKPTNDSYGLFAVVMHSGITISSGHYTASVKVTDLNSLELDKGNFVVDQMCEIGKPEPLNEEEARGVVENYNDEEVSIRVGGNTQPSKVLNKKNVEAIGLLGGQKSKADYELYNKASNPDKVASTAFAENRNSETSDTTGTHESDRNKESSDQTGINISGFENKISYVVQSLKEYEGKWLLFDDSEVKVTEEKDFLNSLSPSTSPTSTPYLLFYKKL

O=C(O)c1ccccc1C(c1ccc(O)cc1)c1ccc(O)cc1
inactive: [1] | [2]

Nc1nc(Cl)nc2c1ncn2C1CC(O)C(CO)O1 (stereo not given)
inactive: CP192 | CP262 | CP269 | CP291 | CP335 | GB4 | W2

COc1ccc2nc(N)sc2c1
inactive: [3] > 92 µM

C=Cc1ccccc1Cl
inactive: [3] > 92 µM | [2]

Cc1ccc([N+](=O)[O-])cc1N
inactive: [3] > 92 µM | [1]

NC1=NC(S)C2N=CN=C2N1 (stereo not given)
inactive: [4] | AA1029 | AS120 | ATS189 | ATS95 | CP192 | CP238 | CP247 | CP262 | CP265 | CP269 | CP286 | CP291 | CP335 | GB4 | PC15 | W2
active: [3] 0.0486 µM

CCCCCCCCCCCCCCC1CO1 (stereo not given)
inactive: [3] > 92 µM

CCCCOCCO
inactive: [3] > 92 µM | [2]

CC1(C)CC(N=C=O)CC(C)(CN=C=O)C1 (stereo not given)
inactive: [3] > 92 µM | [2]

O=NCc1ccc([N+](=O)[O-])o1
active: GB4 13.5 µM | W2 6.01 µM
inactive: [4] | AA1029 | ATS189 | ATS95 | CP192 | CP238 | CP262 | CP265 | CP286 | CP291 | CP335 | PC15

Nc1ccc(Cl)cc1Cl
inactive: [3] > 92 µM | [1] | [2]

c1ccccc1
inactive: [3] > 92 µM | [2]

CCCCC(CC)CN (stereo not given)
inactive: [3] > 92 µM

CCO
inactive: [3] > 92 µM

O=C(O)c1ccc(O)cc1O
inactive: [3] > 92 µM | [1]

Cc1ccc(N)c([N+](=O)[O-])c1
inactive: [3] > 92 µM

CN1CC[C@H](CN2c3ccccc3Sc3ccccc32)C1
active: AA1029 5.01 µM | AS120 12.6 µM | ATS189 11.2 µM | ATS95 12.6 µM | CP238 8.91 µM | CP247 7.94 µM | CP265 11.2 µM | CP269 15.1 µM | CP286 12.6 µM | CP291 15.1 µM | GB4 13.5 µM | PC15 11.2 µM | W2 1.9 µM
inactive: [4] | CP192 | CP262

Cc1ccc([N+](=O)[O-])c(C)c1
inactive: [3] > 92 µM

Clc1cc(Cl)c(Cl)cc1Cl
inactive: [3] > 92 µM | [2]

Clc1cc(Cl)c(Cl)c(Cl)c1Cl
inactive: [3] > 92 µM | [2]

CN(C)CCCCCCN(C)C
inactive: [4] | AA1029 | AS120 | ATS189 | ATS95 | CP192 | CP238 | CP247 | CP262 | CP265 | CP269 | CP286 | CP291 | CP335 | GB4 | PC15 | W2

COc1ccc2[nH]cc(CCNc3nc(-c4ccccc4OC)nc4ccccc34)c2c1
inactive: [4]

CC(C)=CCCC(C)CCO (stereo not given)
inactive: [2] | [4]

CCO[Si](CCCN)(OCC)OCC
inactive: [2]

Cc1cccc([N+](=O)[O-])c1C
inactive: [1]

Cc1c(N=C=O)cccc1N=C=O
inactive: [1] | [2]

COC(=O)c1ccc(C)cc1
inactive: [1]

COCCn1c(=O)c(-c2cccs2)nc2cnc(N3CCNCC3)nc21
inactive: [4]

C1OCOCO1
inactive: [1] | AA1029 | AS120 | ATS189 | ATS95 | CP192 | CP238 | CP247 | CP262 | CP265 | CP269 | CP286 | CP291 | CP335 | GB4 | PC15 | W2

OCCNCCO
inactive: [1] | [2]

CCCN(CCC)C(=O)SCC
inactive: [1] | [2]

S=C1NC=NC2N=CNC12 (stereo not given)
inactive: [1] | AA1029 | AS120 | ATS189 | ATS95 | CP238 | CP247 | CP262 | CP265 | CP286 | CP335 | PC15 | W2

O=[N+]([O-])c1cccc(Cl)c1Cl
inactive: [1] | [2]

CN(C)Cc1ccccc1-c1ccc2ncnc(N(C)C)c2c1
inactive: [4]

C/C=C\c1ccc(OC)cc1
inactive: [2] | [4] | AA1029 | AS120 | ATS189 | ATS95 | CP192 | CP238 | CP247 | CP262 | CP265 | CP269 | CP286 | CP291 | CP335 | GB4 | PC15 | W2

CCC(C)c1ccccc1O (stereo not given)
inactive: [2]

COC(=O)c1ccc(C=O)cc1
inactive: [1]

O=C(O)CC(C(=O)O)C(CC(=O)O)C(=O)O (stereo not given)
inactive: [1]

CC(=O)OC/C=C(\C)CCC=C(C)C
inactive: [1] | [2]

COC(=O)CCCCC(=O)OC
inactive: [3] > 92 µM

CN1CCN(c2nc(-c3cccnc3)nc3ccccc23)CC1
inactive: [4]
